Results on 40 compounds are retold here after PubChem BioAssay (EPA / NIEHS).

Records with an inconclusive call do not appear. The source made the active and inactive calls. The calls were made as follows: active = hit-call score of the fitted dose curve at least 0.9, where 1 is the maximum; inconclusive = response in the unintended direction; inactive = score below 0.9.

The target of this experiment is Cellular tumor antigen p53 (Homo sapiens) (UniProt P04637). Kind of experiment: TOX21_p53_BLA_p4_ratio: Tox21 HCT-116 p53 Agonism Beta-lactamase Assay, Ratio, Phase 4 (AID 2283601). From the text: TOX21_p53_BLA_p4 is a cell-based, single-readout assay that uses HCT116, a human intestinal cell line, […] in a 1536-well plate.TOX21_p53_BLA_p4_ratio is an assay readout measuring reporter gene via receptor activity and designed using inducible reporter (beta lactamase induction) detected with GAL4 b-lactamase reporter gene. The signal is derived from the ratio of cleaved (ch2) to uncleaved (ch1)reporter gene substrate used as the measure of target activity.Data from the assay component TOX21_p53_BLA_p4_ratio was analyzed into 1 assay endpoint. This assay endpoint, TOX21_p53_BLA_p4_ratio, was analyzed in the positive analysis fitting direction relative to DMSO as the negative control and baseline of activity. Using a type of inducible reporter, gain-of-signal activity can be used to understand changes in the reporter gene as they relate to the gene TP53. Furthermore, this assay endpoint can be referred to as a primary readout, because this assay has produced multiple assay endpoints where this ratio serves a reporter gene function to understand target activity. To generalize the intended target to other relatable targets, this assay endpoint is annotated to the DNA binding intended target family, where the subfamily is tumor suppressor.
Sequence of Cellular tumor antigen p53 (Homo sapiens) (P04637 whole entry, looked up, the tested form may be a part): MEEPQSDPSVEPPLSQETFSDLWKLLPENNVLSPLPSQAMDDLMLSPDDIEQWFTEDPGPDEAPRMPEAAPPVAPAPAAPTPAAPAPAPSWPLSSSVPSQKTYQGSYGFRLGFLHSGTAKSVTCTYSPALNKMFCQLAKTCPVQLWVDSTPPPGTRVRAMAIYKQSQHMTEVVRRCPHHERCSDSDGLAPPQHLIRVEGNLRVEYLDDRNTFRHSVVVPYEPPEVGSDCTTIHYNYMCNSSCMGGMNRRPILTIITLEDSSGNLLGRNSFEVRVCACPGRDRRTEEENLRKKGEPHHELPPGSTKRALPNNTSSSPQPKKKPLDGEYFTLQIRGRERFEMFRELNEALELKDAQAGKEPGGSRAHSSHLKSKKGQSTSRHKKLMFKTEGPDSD
Thawing Method: Place 14 mL of pre-warmed thaw medium into a 15 mL of conical tub. Remove the vial of cells to be thawed from liquid nitrogen and thaw rapidly by placing at 37C in a water bath with gentle agitation for 1-2 minutes. Decontaminate the vial by wiping with 70% ethanol before opening in a biological safety cabinet. Transfer the vial contents drop-wise into 14 mL of thaw medium in a sterile 15-mL conical tub. Centrifuge cells at 900 rpm for 4 minutes and resuspend in thaw medium. Transfer contents to the T75 tissue culture flask containing Thaw Medium and place flask in a humidified 37C/5% CO2 incubator. Switch to growth medium at first passage.Propagation Method: Aspirate medium, rinse once in DPBS, add 0.25% Trypsin/EDTA and swirl to coat the cell evenly. Add an equal volume of Growth Medium to inactivate Trypsin after 2-3 minutes incubation at 37C. Centrifuge cells at 900 rpm for 4 minutes and resuspend in growth medium. Cell should be passage or fed at least twice a week.Assay Protocol: Harvest cells from culture in growth medium and resuspend in assay medium. 2.2 Dispense 4000 cells/5 uL/well into 1536-well black/clear bottom plates using a Multidrop dispenser. After the cells were incubated at 37C for 5 hours, 23 nL of compounds dissolved in DMSO were transferred to the assay plate by a PinTool resulting in a 217-fold dilution. Incubate the plates for 16 hours at 37C, 5% CO2. Add 1 uL of 6X LiveBLAzer FRET B/G (CCF4-AM) Substrate Mixture to each well using a BioRAPTR dispenser and incubate the plates at room temperature for 2 hours. Measure fluorescence intensity at 460 and 530 nm emission and 405 nm excitation by an Envision detector. Data is expressed as the ratio of 460nm/530nm emissions. Add 4 uL of Cell-titer Glo to each well using BioRAPTR and incubate the plates at room temperature for 2 hours. Measure fluorescence intensity by a VewLux plate reader.
As for `O=C1CCCc2ccccc21`, the result was inactive.
The result for `CC(CN1c2ccccc2Sc2ccc(S(=O)(=O)N(C)C)cc21)N(C)C` (stereo not given) reads “inactive”; that for `CNCC(=O)N[C@@H](CCCN=C(N)N)C(=O)N[C@H](C(=O)N[C@@H](Cc1ccc(O)cc1)C(=O)N[C@H](C(=O)N[C@@H](Cc1cnc[nH]1)C(=O)N1CCC[C@H]1C(=O)N[C@@H](C)C(=O)O)C(C)C)C(C)C`, “inactive”; that for `N[C@@H](CSCCCO)C(=O)O`, “inactive”.
On to `CC(CN(C)C)CN1c2ccccc2CCc2ccccc21` (stereo not given), for which the result was inactive.
Take `CN(CC(=O)N1CCOCC1)Cc1c(Cl)cccc1NC(=O)c1ccccc1`: the result was inactive.
In the case of `NC(=O)c1ccc[n+]([C@@H]2O[C@H](COP(=O)([O-])OP(=O)(O)OC[C@H]3O[C@@H](n4cnc5c(N)ncnc54)[C@H](O)[C@@H]3O)[C@@H](O)[C@H]2O)c1`, the outcome was inactive.
With `COc1ccc2cc([C@H](C)CO)ccc2c1` the entry was “inactive”; with `CN1CCN(CCC(=O)N2c3ccccc3Sc3ccc(C(F)(F)F)cc32)CC1`, “inactive”; with `CCOC(=O)c1ccc(I)cc1`, “inactive”.
The result for `CCN(CC)CCOC(=O)C(c1ccccc1)C1CCCCC1` (stereo not given) reads “inactive”; that for `O=c1[nH]cnc2c1ncn2[C@@H]1O[C@H](CO)[C@@H](O)[C@H]1O`, “inactive”.
With `O=C(O)C(O)[C@H](O)[C@@H](O)[C@H](O)[C@H](O)CO` (stereo not given in full) the entry was “inactive”.
Consider `C=N[C@@H](C(=O)N[C@@H]1C(=O)N2[C@@H]1SC(C)(C)[C@@H]2C(=O)O)c1ccccc1`, for which the outcome was inactive.
The result for `C[C@@](Cc1ccc(O)c(O)c1)(NN)C(=O)O` reads “inactive”.
As for `CCN(CC)CCNC(=O)COc1ccc(OC)cc1`, the outcome was inactive.
Consider `O=S(=O)(O)c1cccc(S(=O)(=O)O)c1`, for which the outcome was inactive.
With `CC(C)(C)NCCO` the entry was “inactive”; with `C=CC(=O)OCCOCC(CC)(COCCOC(=O)C=C)COCCOC(=O)C=C`, “inactive”; with `CC(C)NC[C@@H](O)COc1cccc2ccccc12`, “inactive”.
With `Cc1cccc(C)c1NC(=O)NC1=CCCN1C` the entry was “inactive”; with `CC1COc2c(N3CCN(C)CC3)c(F)cc3c(=O)c(C(=O)O)cn1c23` (stereo not given), “inactive”.
The result for `NS(=O)(=O)c1ccccc1Cl` reads “inactive”; that for `Cc1ccc(CO)cc1`, “inactive”.
For `CCc1c(C)[nH]c2c1C(=O)C(CN1CCOCC1)CC2` (stereo not given), the result was inactive.
The result for `NC1CCN(c2nc3c(cc2F)c(=O)c(C(=O)O)cn3-c2ccc(F)cc2F)C1` (stereo not given) reads “inactive”; that for `O=C(O)[C@H]1/C(=C/CO)O[C@@H]2CC(=O)N21`, “inactive”; that for `O=Cc1ccc(C(=O)O)cc1`, “inactive”.
With `CCCn1c(=O)[nH]c(=O)c2[nH]cnc21` the entry was “inactive”; with `NS(=O)(=O)c1cc2c(cc1Cl)NC(Cc1ccccc1)NS2(=O)=O` (stereo not given), “inactive”; with `Brc1cc2ccccc2c2ccccc12`, “inactive”.
With `CC(C)(C)C(=O)NCCCC(=O)O` the entry was “inactive”; with `Nc1ccccc1S(=O)(=O)O`, “inactive”; with `C[Se]CC[C@H](N)C(=O)O`, “inactive”.
With `CC(C)CCC[C@@H](C)[C@H]1CC[C@H]2[C@@H]3CC[C@@H]4C[C@H](O)CC[C@]4(C)[C@H]3CC[C@]12C`, the outcome was inactive.
The result for `O=C(NNCS(=O)(=O)O)c1ccncc1` reads “inactive”; that for `OCC(O)COc1ccc(Cl)cc1` (stereo not given), “inactive”; that for `Cc1cccc(C)c1NC(=O)CN1CCCCCC1`, “inactive”.
With `Cc1cc(O)ccc1O` the entry was “inactive”.
The result for `O=C1OC(OC(=O)c2cccnc2Nc2cccc(C(F)(F)F)c2)c2ccccc21` (stereo not given) reads “inactive”.
